This is part of a sample that, as a whole, favours compounds with a hit. Of some 83,000 tested, about 20% had one in any assay.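 Results are percent growth after 48 hours of single-concentration exposure. 100 means growth as in untreated cells, lower positive values show inhibition; negative values down to -100 show cell death.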 Values without a mark were called inactive. Active and inactive are the calls of the source. The calls were made as follows: active = growth percent below 10; inactive = the rest.
test system: HL-60(TB) leukemia; experiment: NCI-60 one-dose screen, 48 h (100 = growth as untreated, 0 = no growth, -100 = all killed); conditions: 10 µM unless noted

Question: With Cc1cccc(C[C@H](NC(=O)Nc2ccc(C)cc2F)C(=O)N[C@@H]2C(=O)N3C[C@H](O)C[C@H]3C(=O)N3CCN(C)C[C@H]3C(=O)N[C@@H](C)C(=O)N3C[C@H](C)C[C@H]3C(=O)O[C@H]2C)c1 as the compound, how does the growth read?
Answer: Its growth is 24.2%.

Question: Which growth does the source give for Cc1ccc(S(=O)(=O)NN/C(N)=N\S(=O)(=O)c2cc(C)c(Cl)cc2SCc2ccccc2)cc1 here?
Answer: The growth was 83.6%.

Question: Cc1ccc(-c2nc(SCC(=O)N3CCN(c4cc5c(cc4F)c(=O)c(C(=O)O)cn5C4CC4)CC3)nc(Cl)c2C#N)cc1 was tested. Which growth did it give?
Answer: The growth was 101%.

Question: CCO/C=N/C1=C(C#N)C(c2ccc(F)cc2)c2sc3c(F)cccc3c2O1 (stereo unspecified) was tested. Which growth did it give?
Answer: The growth was 6.35% (active).

Question: C/C(O)=C(/C=N/C(=S)Nc1ccccc1)C(=O)Nc1ccccc1C was tested. Which growth did it give?
Answer: The growth was 94.7%.

Question: Which growth does the source give for Cc1nc([N+](=O)[O-])c(Sc2nncc(-c3ccccc3)n2)n1C here?
Answer: The growth was 91.7%.

Question: With O=C(Cc1ccccc1)C(F)(F)F as the compound, how does the growth read?
Answer: Its growth is 95%.

Question: Which growth does the source give for O=C(c1ccc(F)c(F)c1Nc1ccc(I)cc1F)N1CC(O)([C@@H]2CCCCN2)C1 here?
Answer: The growth was -18.9% (active).

Question: Which growth does the source give for Cc1cc(Nc2ccc3c(c2)OCO3)c2cc3c(cc2n1)OCO3 here?
Answer: Its growth is -11.9% (active).

Question: How did the growth turn out when O=C(O)CCCC(=O)O was run?
Answer: Its growth is 99%.

Question: Which growth does the source give for CC(=O)Nc1ccc(S(=O)(=O)N2C(=O)CCC2C(=O)Nc2ccc(Br)cc2)cc1 (stereo unspecified) here?
Answer: Its growth is 15.5%.

Question: CS(=O)(CCCCN=C=S)=NC(=O)c1c(F)c(F)c(F)c(F)c1F (stereo unspecified) was tested. Which growth did it give?
Answer: Its growth is 72.5%.

Question: For S=C1SCN(CCc2ccccc2)CN1CCc1ccccc1, which growth is on record?
Answer: The growth was 89.7%.

Question: Which growth does the source give for COc1ccc(-c2ccc3c(N4CCOC[C@@H]4C)nc(N4CCOC[C@@H]4C)nc3n2)cc1CO here?
Answer: Its growth is 22.6%.

Question: Which growth does the source give for O=C(N/N=C/c1ccc(OC(F)F)c(OC2CCCC2)c1)c1cnn2c1NC(c1ccccc1)C2 (stereo unspecified) here?
Answer: Its growth is 100%.

Question: How did the growth turn out when CCCNC(=O)Oc1ccc(/C(=C(/CC)Cc2ccccc2)c2ccc(OCCN(CC)CC)cc2)cc1 was run?
Answer: The growth was 53.3%.

Question: CCC(C)(C)c1ccc(OCCCCCCN2CCNCC2)cc1 was tested. Which growth did it give?
Answer: The growth was -17.4% (active).

Question: For CCCNCC(=O)Nc1ccc(C(=O)OC(C)(C)CC)cc1, which growth is on record?
Answer: The growth was 89.8%.

Question: O=S(=O)(c1cccc(NC2=Nc3cccc4cccc2c34)c1)N1CCCC1 was tested. Which growth did it give?
Answer: The growth was 60.8%.

Question: For COc1cc(C(=O)Nc2cc(OC)c3ccn(C)c3c2)cc2c1C[C@]1(C)CC[C@@H](O)C(C)(C)[C@H]1O2, which growth is on record?
Answer: Its growth is 1.14% (active).

Question: Which growth does the source give for OC(c1ccccc1)(c1ccccc1)C(F)(F)F here?
Answer: The growth was 77.1%.

Question: CN(C)CCOc1nc2c3cccnc3cc(-c3cccc(Cl)c3)c2c2ncccc12 was tested. Which growth did it give?
Answer: Its growth is -20.4% (active).

Question: With CC(=O)Nc1sc2c(c1-c1nc3ccccc3s1)CNC2 as the compound, how does the growth read?
Answer: Its growth is 28.4%.

Question: With COc1ccc(C(=O)COc2ccc(/C=C3\COc4ccc(OC)cc4C3=O)cc2)cc1 as the compound, how does the growth read?
Answer: The growth was 59.4%.

Question: Which growth does the source give for O=C(/C=C/c1ccc(F)cc1)N1CCN(C(=O)/C=C/c2ccc(C(F)(F)F)cc2)CC1 here?
Answer: Its growth is 97%.

Question: How did the growth turn out when CCOC(=O)C(CNc1ccccc1)C(=O)OCC was run?
Answer: Its growth is 101%.

Question: Which growth does the source give for C[n+]1c(/C=C/c2ccc([N+](=O)[O-])cc2)ccc2ccccc21 here?
Answer: The growth was 99.3%.

Question: COC(=O)C1C(O)C(C)C(O)C(C)C=C(C)C2=C3C(=C(C)C(=O)c4c(O)c(c(C)c(OC(C)=O)c43)NC(=O)C(C)=C/C=C\C(C)C(O)C(C)C1O)OCO2 (stereo unspecified) was tested. Which growth did it give?
Answer: The growth was 141%.

Question: For N=C(N)/N=C(\CCc1nc2ccccc2[nH]1)c1nc2ccccc2[nH]1, which growth is on record?
Answer: Its growth is 118%.

Question: C#CCNC(=O)[C@H](CC)[C@H]1CC[C@H](C)[C@H]([C@@H](C)[C@H](O)[C@H](C)C(=O)[C@H](CC)C2O[C@]3(C=CC(=O)[C@]4(CC[C@@](C)([C@H]5CC[C@](O)(CC)[C@H](C)O5)O4)O3)[C@H](C)C[C@@H]2C)O1 (stereo partly specified) was tested. Which growth did it give?
Answer: Its growth is 1.79% (active).

Question: Which growth does the source give for Nc1ncnc2c1N=C(c1ccc3c(c1)OCO3)CC(c1cccc(Nc3ccnc4cc(C(F)(F)F)ccc34)c1)N2 (stereo unspecified) here?
Answer: The growth was 92.9%.

Question: For Cc1ccc(OCCOCCOCCOCCOCCOc2ccc(C)n(O)c2=S)c(=S)n1O, which growth is on record?
Answer: Its growth is -16.5% (active).

Question: Which growth does the source give for CC(C)OC(C(=O)O)c1ccccc1 (stereo unspecified) here?
Answer: The growth was 129%.

Question: CCN(CC)CCOCC[C@H]1CC[C@H]2[C@@H]3[C@H](C)Cc4cc(OS(N)(=O)=O)ccc4[C@H]3CC[C@]12C was tested. Which growth did it give?
Answer: The growth was -74.9% (active).

Question: For NC(N)=NC(N)=Nc1ccccc1-c1ccccc1, which growth is on record?
Answer: Its growth is 108%.

Question: CC1(C)CC(=O)c2c(ccc(C(=O)C[C@@H](N)CO)c2N)O1 was tested. Which growth did it give?
Answer: Its growth is 35.7%.

Source: PubChem BioAssay (NCI)
